Many of the other results were omitted from the sample, so hits are more common in it than they were.
RMI FANCM FP = inhibitors of human RMI core complex binding to FANCM MM2. Fluorescence polarization, RMI core complex with F-MM2 peptide; stronger effect = lower value. FP signal (polarization) at 33 µM. 0.58% of 70,000 active. AID 1159607; in the data active = FP signal below about 40
* hit, by the source's call; ! = a repeat was not active.

`CC(C)(C)NCC(O)c1cc(Cl)c(N)c(Cl)c1` (configuration not stated) gave RMI FANCM FP 4*!.
`CC(CO)NC(=O)C1C=C2c3cccc4[nH]cc(c34)C[C@H]2N(C)C1` (some centres not stated) gave RMI FANCM FP 42.
For CC[C@@]1(O)C[C@H](O[C@H]2C[C@H](N(C)C)[C@H](O)[C@H](C)O2)c2c(cc3c(c2O)C(=O)c2c(O)cccc2C3=O)[C@H]1C(=O)OC the results were RMI FANCM FP 79.
Screening NS(=O)(=O)c1ccc(NC(=O)c2cccn(Cc3ccccc3F)c2=O)cc1 returned RMI FANCM FP 59.
For CC(=O)O[C@H]1CC[C@@]2(C)C(=CC[C@@H]3[C@@H]2CC[C@]2(C)C(=O)CC[C@@H]32)C1 the results were RMI FANCM FP 9*.
Screening COC(=O)C1CNC(=O)C1 (configuration not stated) returned RMI FANCM FP 63.
For COc1ccc(Cl)c2sc(N3CCNCC3)nc12 the results were RMI FANCM FP 73.
`Cc1ccccc1Cn1cccc(C(=O)Nc2cccc(Cl)c2Cl)c1=O` gave RMI FANCM FP 10*.
For CC(=O)O[C@@H]1CC[C@]2(C)C3CC[C@]4(C)C(=O)CCC4C3CC[C@H]2C1 (some centres not stated) the results were RMI FANCM FP 64.
Screening COC(=O)C1C2c3ccccc3OC1(C)N=C1SCC(=O)N12 (configuration not stated) returned RMI FANCM FP 61.
Screening C[C@]12CCC3C(CC[C@H]4C[C@@H](Cl)CC[C@]34C)C1CCC2=O (some centres not stated) returned RMI FANCM FP 61.
NC1=NC(=O)C(c2ccccc2)O1 (configuration not stated) was read as RMI FANCM FP 17*.
For CCOC(=O)C1=C(N)NC2=C(CCCC2)C12C(=O)Nc1ccccc12 (configuration not stated) the results were RMI FANCM FP 69.
`CC(C)=CCCC1(C)C=Cc2c(O)c3c(c(CC=C(C)C)c2O1)OC12C(=CC4CC1C(C)(C)OC2(C/C=C(/C)C(=O)O)C4=O)C3=O` (configuration not stated) gave RMI FANCM FP 56.
Screening CCC(=O)c1ccc(OC(=O)N(C)C)cc1 returned RMI FANCM FP 56.
`C[C@@H]1CC[C@H]2[C@@H](C)C(=O)O[C@@H]3O[C@]4(C)CC[C@@H]1[C@]32OO4` gave RMI FANCM FP 65.
`CC(=O)c1cccc(NC(=O)c2cccn(Cc3ccccc3C)c2=O)c1` gave RMI FANCM FP 63.
For O=C(Nc1[nH]ncc1Br)C(Cl)Cl the results were RMI FANCM FP 54.
For CC(N)Cc1ccc(O)cc1 (configuration not stated) the results were RMI FANCM FP 63.
For NC(Cc1cc(O)c(O)cc1O)C(=O)O (configuration not stated) the results were RMI FANCM FP -4*.
`O=C(CN1C(=O)CCC1=O)C(=O)Nc1ccc(Br)cc1C(=O)c1ccccc1Cl` gave RMI FANCM FP 50.
`O=[N+]([O-])c1cccc(C(O)C(Cl)(Cl)Cl)c1` (configuration not stated) gave RMI FANCM FP 46.
`N#CC(C#N)=NNc1ccc(C(F)(F)F)cc1` gave RMI FANCM FP 54.
For CC(=O)O[C@@H]1C2CC[C@@H]3C1(C[C@@H](O)[C@@]1(O)[C@@H](C[C@H](O)C1(C)C)[C@]3(C)O)C[C@@]2(C)O (some centres not stated) the results were RMI FANCM FP 58.
NCCC(O)C(=O)N[C@@H]1C[C@H](N)[C@@H](O[C@H]2O[C@H](CN)[C@@H](O)[C@H](O)[C@H]2N)[C@H](O[C@@H]2O[C@H](CO)[C@H](O)[C@H]2O)[C@H]1O (some centres not stated) was read as RMI FANCM FP 55.
For O=C1C2CCCN2C(c2ccncc2)N1c1cccc(Cl)c1 (configuration not stated) the results were RMI FANCM FP 63.
`CC(C)(O)[C@@H]1[C@H]2OC(=O)[C@@H]1[C@]1(O)C[C@H]3O[C@]34C(=O)O[C@H]2[C@]14C` (tested in a mixture with another compound) gave RMI FANCM FP 30*.
Screening Cc1nc2cc(Cl)ccc2c(=O)n1-c1cccnc1 returned RMI FANCM FP 55.
Screening N[C@@H](CCl)C(=O)O returned RMI FANCM FP 52.
`CC(C)(O)[C@@H]1[C@H]2OC(=O)[C@@H]1[C@]1(O)C[C@H]3O[C@]34C(=O)O[C@H]2[C@]14C` gave RMI FANCM FP 53.
Cc1cccc(NC(=O)c2cccn(Cc3ccc(Br)cc3)c2=O)c1C was read as RMI FANCM FP 50.
`CN1CCc2cc3c(cc2[C@H]1C1OC(=O)c2c1ccc1c2OCO1)OCO3` (some centres not stated) gave RMI FANCM FP 54.
Screening CCN(CC)C(=O)N[C@H]1C=C2c3cccc4[nH]cc(c34)C[C@H]2N(C)C1 returned RMI FANCM FP 20*.
Screening COc1ccc2c(Br)c(C(=O)O)[se]c2c1 returned RMI FANCM FP 65.
CC(C)=CCCC1(C)C=Cc2c(O)c3c(c(CC=C(C)C)c2O1)OC12C(=CC4CC1C(C)(C)OC2(C/C=C(/C)C(=O)O)C4O)C3=O (configuration not stated) was read as RMI FANCM FP 54.

Source: PubChem BioAssay (Small Molecule Screening Facility, UW Madison)
